Measured values: PubChem BioAssay (NCATS)
Records with an inconclusive call do not appear. Where a call stands in place of a potency, no number is given. The source made the active and inactive calls. The call rests on the fitted dose curve; in most records, active means well fitted inhibition curve with a large enough effect; inconclusive means small, poorly fitted or top-dose-only effect; inactive means flat fitted curve, though single readings scatter.
Potency means the concentration at half of the fitted maximal effect.

Each compound was assayed against Calcium and integrin-binding protein 1 (Homo sapiens) (UniProt Q99828) (assay: Primary qHTS for Identification of Calcium Integrin Binding Protein 1 (CIB1) Competitor (AID 1508620)). Details: CIB1-GST / FITC-alphaIIb peptide fluorescence polarization; series mostly up to 114 µM.
Sequence of Calcium and integrin-binding protein 1 (Homo sapiens) (Q99828 whole entry, looked up): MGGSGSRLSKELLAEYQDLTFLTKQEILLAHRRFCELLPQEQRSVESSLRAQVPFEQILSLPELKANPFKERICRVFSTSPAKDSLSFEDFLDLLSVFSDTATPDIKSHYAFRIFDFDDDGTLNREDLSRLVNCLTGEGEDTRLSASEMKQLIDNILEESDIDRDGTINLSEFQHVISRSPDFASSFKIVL
In short: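 Fluorescence polarization competition: CIB1-GST (1 uM final) preincubated with compound 15 min at room temperature, then FITC-labeled alphaIIb peptide (100 nM final) added for another 15 min. Polarization read at Ex 480/Em 540.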
With CN1CCN(C2=Nc3ccccc3Nc3ccc(Cl)cc32)CC1 the Potency was “inactive”.
O=S(=O)(Nc1ccccc1N1CCCCC1)c1ccc(Cl)s1 was tested, and the Potency was “inactive”.
For COc1cc(N(C)CCN(C)C)c(N)cc1Nc1nccc(-c2cn(C)c3ccccc23)n1, the Potency was “inactive”.
With CC(C)(C)[C@H](NC(=O)c1ccc(N)c(Cl)c1)C(=O)N1CCC[C@H]1C(=O)N[C@H](C#N)CC(=O)O the Potency was “inactive”.
With C#CCOc1ccc2c(c1)c(-c1ccc(C(C)C)cc1)nc(=O)n2C(C)C the Potency was “inactive”.
For Cc1ccc(NC(=O)C(C)C)cc1C1CCN(Cc2ccc(Oc3ccc(F)c(F)c3)cc2)CC1, the Potency was “inactive”.
In the case of c1ccc(-c2ccc(CNc3nc(-c4ccccn4)nnc3-c3ccccc3)cc2)cc1, the Potency was “inactive”.
CCc1ccc(-c2nc(CSCC(=O)NCCc3ccccc3)c(C)o2)cc1 was tested, and the Potency was “inactive”.
With Cc1cc2c(N3CCCC3)nc(N3CCCC3)nc2n1C the Potency was “inactive”.
COc1ccc(Cl)c(Nc2ncnc3cc(OCC4CCN(C)CC4)c(OC)cc23)c1 was tested, and the Potency was “inactive”.
CCNC(=O)N1CCCN(c2ccc(C(=O)NCCc3ccc(Cl)cc3Cl)cc2NC(=O)c2cccc(Cl)c2)CC1 was tested, and the Potency was “inactive”.
With C[C@@H](NC(=O)[C@H](O)c1cc(F)cc(F)c1)C(=O)N[C@@H]1C(=O)N(C)c2ccccc2-c2ccccc21 the Potency was “inactive”.
In the case of C=C1CCC[C@]2(C)CC/C(=C(/CO)C(=O)OC)C[C@@H]12, the Potency was “inactive”.
OC1C=C2C3CN(Cc4cc5c(cc43)OCO5)C2CC1O (centres undefined) was tested, and the Potency was “inactive”.
For C=C1C(=O)O[C@@H]2C[C@H](C)[C@@H]3CC(=O)C(C)=C3C[C@H]12, the Potency was “inactive”.
For COc1cc(O)c2c(c1)C1OC1C[C@H](O)[C@H](O)C(=O)/C=C\C[C@H](C)OC2=O (some centres undefined), the Potency was “inactive”.
CC(=O)O[C@H]1[C@@]2(O)C[C@H](C)[C@H](OC(=O)c3ccccc3)[C@@H]2[C@@H](OC(=O)CO)[C@]2(OC(C)=O)C[C@H]3C(=O)C(C)(C)C[C@@H]3[C@@]1(C)[C@H]2OC(C)=O was tested, and the Potency was “inactive”.
For CC1=CC2/C=C(\C)CCC(O)C(=O)C(O)CC(=O)C23C(=O)NC(CC(C)C)C3C1C (centres undefined), the Potency was “inactive”.
For CC1(C)CCC(C)(C)c2cc(C#Cc3ccc(C(=O)O)cc3)ccc21, the Potency was “inactive”.
For CNC(=O)COC(=O)N1CCC(CCc2ccc(Cl)cc2)CC1, the Potency was “inactive”.
With CC(=O)C1=C(O)C=C2Oc3c(C(C)=O)c(O)c(C)c(O)c3[C@]2(C)C1=O the Potency was “inactive”.
With COCc1c(Cl)ccc2c1CC[C@H]2c1ncc[nH]1 the Potency was “inactive”.
With C=C(C)C(=O)O[C@H]1[C@H]2C(=C)C(=O)O[C@@H]2/C=C(\CO)CC/C=C(/C=O)[C@@H]1O the Potency was “inactive”.
In the case of CC(=O)OC1CC(C)(C(=O)O)CC2C3=CC(=O)C4C5(C)CCC(OC6OC(C(=O)O)C(O)C(O)C6OC6OC(C(=O)O)C(O)C(O)C6O)C(C)(C)C5CCC4(C)C3(C)CCC12C (centres undefined), the Potency was “inactive”.
For CN1CCC(c2cn(C)c3ccc(OS(=O)(=O)c4c(F)cccc4F)cc23)CC1, the Potency was “inactive”.
COc1ccccc1C(=O)Nc1cccc(NC(=O)c2cccc(C)c2)c1 was tested, and the Potency was “inactive”.
With COc1cc2c(cc1NS(=O)(=O)c1ccc(Br)cc1C)n(C)c(=O)n2C the Potency was “inactive”.
C=C1C(=O)OC2/C=C(\C)CC/C=C(\C=O)C(OC)C(OC(=O)C(C)CC)C12 (centres undefined) was tested, and the Potency was “inactive”.
With C[C@H]1[C@H](/C=C/c2ccc(-c3ccccc3C#N)cn2)[C@@H]2[C@@H](C)OC(=O)[C@@H]2C[C@@H]1C the Potency was “inactive”.
For CC(NC(=O)Cc1cc(F)cc(F)c1)C(=O)NC1C(=O)N(C)c2ccccc2-c2ccccc21 (centres undefined), the Potency was “inactive”.
In the case of COc1ccc(C(=O)O[C@H]2C=COC=C3C=C4C(=O)N(C)C(=S)C(=O)N4[C@@H]32)cc1Oc1cc(C=O)ccc1O, the Potency was 22.4 µM (active).
With O=c1[nH]c2cccc(N3CCN(Cc4ccc(-c5ccccc5)cc4)CC3)c2o1 the Potency was “inactive”.
For Cn1ccc(NC(=O)c2cc(Oc3ccc(C(=O)N4CCC4)c(F)c3)c3c(c2)OC(C)(C)C3)n1, the Potency was “inactive”.
In the case of CC(C)CCNc1ncccc1C(=O)N1CCN(Cc2ccccc2)CC1, the Potency was “inactive”.
Cc1ccc(C)c(NC(=O)[C@@H]2CCCN2S(=O)(=O)c2cccc3cccnc23)c1 was tested, and the Potency was “inactive”.
C/C=C(\C)C(=O)O[C@H]1C[C@](C)(O)[C@H]2CC=C(C)[C@H]2[C@@H]2OC(=O)[C@H](C)[C@H]21 was tested, and the Potency was “inactive”.
With Cn1c(=O)c(F)c(Nc2ccc(I)cc2F)c2c(=O)n(CC(O)CO)cnc21 (centres undefined) the Potency was “inactive”.
For CC(=O)O[C@@H]1CC2C(/C=C(\C)C(=O)[C@@]3(O)C[C@@H](C)[C@H](OC(=O)c4ccccc4)C3/C=C/1C)C2(C)C (some centres undefined), the Potency was “inactive”.
CC(=O)OC1CC(O)(C(C)C)C2C(OC(=O)c3ccc(O)cc3)C=C(C)C(=O)CC12C (centres undefined) was tested, and the Potency was “inactive”.
